From the supplement of paper PMC8291772
± gives the standard error. Whole data set: some 1,300 sequences, median “fluorescence a.u.” near 420, cut for the highest 2% near 1,100. For the sample, the highest values were picked, then their nearest neighbours and some sequences at random.

Molecular target: terminal deoxynucleotidyl transferase (calf thymus) (UniProt P06526)
Assay: TdT poly-dT extension signal (Cy3 hybridisation fluorescence, uncapped minus capped) (fluorescence a.u.); higher = more efficient initiation of TdT extension
Settings: initiator chemistry: 2'-O-methyl-RNA, free 3'-OH (5'-tethered via HEG linker)
Procedure: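 All mono- to pentamer 2'-O-methyl-RNA initiators were made by photolithographic in situ synthesis (3'-NPPOC amidites, reverse direction, free 3'-OH) on glass on a hexaethylene glycol linker. Each was made in uncapped and DMTr-dT-capped versions, about 11 replicates each. Arrays were extended with calf thymus TdT (0.2 U/uL), 100 uM dTTP and 0.25 mM CoCl2 for 120 min at 37 C, hybridised with an rA18-Cy3 probe and scanned at 532 nm. The value is the mean uncapped minus the mean capped signal. IDs are written 3'->5' and are reversed to 5'->3'; all nucleotides are 2'-OMe.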

terminal deoxynucleotidyl transferase (calf thymus), sequence (P06526 whole entry): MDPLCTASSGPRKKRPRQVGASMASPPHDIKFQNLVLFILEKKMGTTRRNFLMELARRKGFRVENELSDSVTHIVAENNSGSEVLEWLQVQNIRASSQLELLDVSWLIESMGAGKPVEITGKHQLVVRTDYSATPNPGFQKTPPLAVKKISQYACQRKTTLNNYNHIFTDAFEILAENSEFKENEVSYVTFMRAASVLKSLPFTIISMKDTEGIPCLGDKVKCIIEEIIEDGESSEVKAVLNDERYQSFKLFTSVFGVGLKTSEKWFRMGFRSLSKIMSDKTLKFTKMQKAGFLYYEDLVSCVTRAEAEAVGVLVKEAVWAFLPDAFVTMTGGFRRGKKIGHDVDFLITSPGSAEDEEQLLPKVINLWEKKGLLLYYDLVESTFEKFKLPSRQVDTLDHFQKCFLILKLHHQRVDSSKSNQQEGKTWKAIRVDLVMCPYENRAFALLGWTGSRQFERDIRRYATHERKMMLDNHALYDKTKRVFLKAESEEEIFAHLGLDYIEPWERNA

In order of rising “TdT poly-dT extension signal” value:
1. AUGUG  141 ± 13
2. UGUG  149 ± 15
3. GUUG  156 ± 11
4. GUAUG  157 ± 12
5. UUCG  159 ± 17
6. AAUG  175 ± 23
7. AUUGG  176 ± 11
8. UUGG  177 ± 12
9. GCCG  192 ± 16
10. CUCCG  194 ± 14
11. UCUG  199 ± 16
12. GGUG  210 ± 18
13. CAUGG  217 ± 15
14. GUCUG  218 ± 15
15. AAUGG  219 ± 18
16. CCUGG  221 ± 18
17. UUUCA  224 ± 24
18. UUUCU  226 ± 34
19. CCCCG  227 ± 18
20. GCUUG  230 ± 30
21. UACG  231 ± 24
22. AGUG  231 ± 23
23. CGUUU  232 ± 14
24. AUACG  244 ± 16
25. AAUUU  252 ± 27
26. ACUCG  256 ± 14
27. CAUG  261 ± 26
28. GCCGG  264 ± 21
29. CGCUG  264 ± 25
30. AUAGG  266 ± 22
31. CUCUU  266 ± 14
32. UUAGG  271 ± 26
33. GGUAG  272 ± 28
34. CACUG  276 ± 22
35. AGUGG  280 ± 18
36. GCGGG  285 ± 16
37. GGCUG  287 ± 31
38. UCACG  290 ± 31
39. GGGCA  291 ± 26
40. AACCG  293 ± 26
41. CAUU  293 ± 19
42. CGUG  298 ± 26
43. CGGUU  300 ± 22
44. UCGG  302 ± 31
45. CGUCA  307 ± 18
46. GGCGG  310 ± 26
47. GAACG  310 ± 29
48. CCCG  312 ± 43
49. UAACA  312 ± 21
50. UAGGG  313 ± 21
51. GACUU  318 ± 22
52. GAAUU  321 ± 24
53. CGCCG  324 ± 46
54. UGCGG  324 ± 29
55. CGUAU  326 ± 32
56. UUGCU  326 ± 35
57. UCAUU  329 ± 26
58. AUUAU  330 ± 49
59. GGGCG  330 ± 32
60. GGCUU  336 ± 21
61. AUUC  339 ± 23
62. CGGCU  341 ± 24
63. CCUUC  341 ± 33
64. AGUU  341 ± 23
65. CCUU  343 ± 26
66. GACCA  345 ± 31
67. GACA  349 ± 28
68. UAAGG  350 ± 28
69. GCGCA  351 ± 19
70. CCGCG  351 ± 19
71. CCUAG  353 ± 33
72. AAUUA  354 ± 22
73. CAGCU  361 ± 26
74. GAGGG  362 ± 32
75. UGUGA  362 ± 29
76. GAUUA  366 ± 28
77. AACUU  369 ± 22
78. UAGU  371 ± 23
79. CAACA  373 ± 34
80. CAUGU  374 ± 35
81. GGAG  374 ± 20
82. UUAUA  375 ± 34
83. GGUA  376 ± 23
84. AUUCC  377 ± 21
85. AAGG  383 ± 41
86. GUAAU  383 ± 30
87. UCAGG  384 ± 36
88. CAAGG  388 ± 18
89. CGUGA  389 ± 45
90. UUCGA  389 ± 32
91. CUCC  396 ± 35
92. UCACC  396 ± 31
93. UUUAC  399 ± 22
94. UCGCU  401 ± 25
95. UAAG  401 ± 44
96. UCGAU  402 ± 31
97. AAUGA  403 ± 20
98. CCACC  410 ± 37
99. UUAC  418 ± 28
100. CUUAC  422 ± 38
101. CACGG  422 ± 55
102. CACA  425 ± 22
103. CCCCC  425 ± 34
104. CGCU  427 ± 65
105. CGAU  429 ± 24
106. GAUA  432 ± 34
107. AGGAU  433 ± 28
108. AGGAG  436 ± 25
109. CUAUA  436 ± 37
110. CUGUC  440 ± 40
111. UUCAU  442 ± 20
112. ACAUC  447 ± 23
113. UGGU  453 ± 25
114. AUCAG  458 ± 47
115. UCGCA  463 ± 31
116. CGGAG  465 ± 66
117. CACAU  469 ± 23
118. UCGGU  469 ± 22
119. CCAG  470 ± 39
120. UUUAA  472 ± 39
121. GGGGG  472 ± 39
122. GUCUA  477 ± 45
123. CGUAC  482 ± 33
124. CUCGU  483 ± 44
125. GGUGU  484 ± 37
126. CUCAG  488 ± 37
127. GGUC  489 ± 33
128. GCCAG  491 ± 83
129. AGAG  491 ± 39
130. GCAG  492 ± 30
131. CAGGU  493 ± 28
132. UUCGU  500 ± 42
133. AACUC  504 ± 22
134. AAGAU  506 ± 39
135. CAGU  512 ± 30
136. CAGUC  521 ± 42
137. CCUA  528 ± 39
138. UAAAG  531 ± 53
139. AAAGU  535 ± 51
140. AAAG  538 ± 32
141. CAGUA  544 ± 58
142. CCCAU  552 ± 28
143. GCGGA  554 ± 28
144. AGCGA  556 ± 38
145. GUAAC  558 ± 40
146. ACCAG  559 ± 61
147. GAAAG  560 ± 51
148. CAGCA  560 ± 60
149. AACAG  567 ± 34
150. AAAU  568 ± 46
151. ACCUA  571 ± 34
152. AAAAG  572 ± 40
153. GGCAU  577 ± 48
154. AAUAC  583 ± 71
155. UGGA  586 ± 52
156. UCGA  592 ± 34
157. CAAG  600 ± 36
158. ACAAG  613 ± 60
159. AACGA  620 ± 72
160. GGCUA  621 ± 50
161. CAAAU  657 ± 54
162. AACUA  675 ± 34
163. ACCAC  681 ± 58
164. GCCAA  696 ± 70
165. CAAAG  703 ± 58
166. GGAC  724 ± 120
167. CCAAC  725 ± 53
168. AUCAC  729 ± 63
169. GUGAA  729 ± 86
170. UAAA  764 ± 51
171. UGCAA  770 ± 77
172. CUAGC  785 ± 76
173. AAUAA  788 ± 62
174. UCAGA  821 ± 37
175. AGAGA  827 ± 77
176. CCAGA  833 ± 99
177. GCAA  841 ± 41
178. CAAGA  858 ± 93
179. GAAA  879 ± 110
180. UGAAA  894 ± 54
181. ACAGA  899 ± 79
182. CCGGC  929 ± 50
183. GCAAC  935 ± 81
184. GCGC  946 ± 73
185. AGAA  990 ± 120
186. GCGAA  1000 ± 120
187. GAAAC  1000 ± 140
188. CAAA  1010 ± 77
189. AAAA  1010 ± 74
190. CGAGC  1020 ± 61
191. UCAGC  1040 ± 72
192. GAGGC  1040 ± 84
193. CCAA  1060 ± 95
194. ACAA  1060 ± 140
195. CAGGC  1060 ± 81
196. GAAGC  1060 ± 81
197. CGGGC  1070 ± 81
198. UCCGC  1090 ± 36
199. GACGC  1120 ± 110
200. AGGGC  1120 ± 71
201. UCGC  1140 ± 90
202. CAUGC  1140 ± 140
203. AAUGC  1140 ± 77
204. AAAAA  1140 ± 80
205. CAAAA  1140 ± 66
206. AGAGC  1140 ± 83
207. ACAAA  1170 ± 100
208. CCAAA  1170 ± 64
209. AAGGC  1170 ± 40
210. UUCGC  1170 ± 79
211. CAGC  1170 ± 110
212. UACGC  1190 ± 92
213. UAAAA  1190 ± 120
214. UAAGC  1190 ± 89
215. CCCGC  1200 ± 97
216. CGUGC  1220 ± 81
217. AGUGC  1230 ± 130
218. CCAGC  1240 ± 140
219. GCAAA  1260 ± 170
220. AAAGC  1270 ± 67
221. CAAGC  1300 ± 67
222. GGGC  1320 ± 130
223. GAAAA  1340 ± 160
224. GGAGC  1340 ± 130
225. UGUGC  1360 ± 95
226. GGUGC  1450 ± 72
